About 79,000 compounds went through this panel and 15% of them were active in at least one assay; those are over-represented in the sample as a whole. Values without a mark were called inactive. Rule as the data show it: active = growth inhibition above about 70%; inactive = the rest. Where a SMILES comes first, the peptide text is derived from it. The star is where a group is joined. Cbz = O=C(OCc1ccccc1)*

The test in a line: NCI Yeast Anticancer Drug Screen. Data for the mec2-1 strain (AID 157). The conditions noted are these: S. cerevisiae mec2-1 strain, at 50.0 µM, stronger effect = higher value. A digest of the protocol:
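Mutant yeast (mec2-1) grown with compound; growth inhibition relative to vehicle control reported.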
For the compound `Cn1c(-c2ccccc2)cc(=O)cc1-c1ccccc1`, the growth inhibition is 13.1%.
As for `C1CCC(CCC2CCCC[N-]2)[N-]C1.[I][Co][I]` (stereo not given), the figure is 27.9%; as for `CCCCCn1cnc2cc(N3CCOCC3)c([N+](=O)[O-])cc2c1=O`, 34.9%; as for `CN(C)C(=N)N=C(N)N`, -30.1%.
As for `CC(=O)Oc1c2oc3cc(O)c(O)cc3c2c(OC(C)=O)c2oc3cc(O)c(O)cc3c12`, the figure is 0.05%; as for `OCC(O)C(O)C(O)C(Sc1ccccc1)Sc1ccccc1` (stereo not given), 11.8%.
The same measure for `Cn1c(C(N)=O)cc(=O)n1-c1ccc([N+](=O)[O-])cc1`: 18.7%; for `N/N=C/c1ccc2ccccc2n1`: -12.6%; for `Brc1ccc(Nc2ccc(Br)cc2Br)c(Br)c1`: 23.1%.
Turning to `CN(C)c1ccc(C=Nc2ccc3c(c2)C(N2CCOCC2)c2ccccc2-3)cc1` (stereo not given), the growth inhibition was -7%.
As for `Cc1cc2c3c(c1)CCCN3CCC2`, the figure is -8.9%.
The same measure for `c1ccc(B2O[C@H]3CCCC[C@@H]3O2)cc1`: 13.9%.
As for `CCNCC(=O)Nc1ccccc1C(=O)OCC`, the figure is 14%.
In the case of `CC1CCOC(/C=C/c2ccccc2)O1` (stereo not given), the growth inhibition was -6.7%.
As for `CCCC(=O)OCC1OC2OC(C)(C)OC2C2OC(C)(C)OC12` (stereo not given), the figure is -2.55%; as for `C=C(CC)C(=O)c1ccc(OCC(=O)O)c(Cl)c1Cl`, -15.9%.
As for `N#CCCNCCNCCC#N`, the figure is -2.25%; as for `C[N+]([O-])(C/C=C/c1ccccc1)c1ccccc1` (stereo not given), -2.3%.
The same measure for `O=c1onc2c3ccccc3ncn12`: 7.6%; for `CC(C(=O)O)n1c(=O)ssc1=O` (stereo not given): 3.05%; for `CCOC(=O)CCC(NC(=O)c1ccc([N+](=O)[O-])cc1)C(=O)OCC` (stereo not given): -32.3%.
As to `COc1cc(-c2cc(=O)c3c(O)c(OC)c(OC)cc3o2)ccc1O`, the growth inhibition is -40.2%.
As for `CC(=O)c1cc2c(cc1C)CCCC2(C)C`, the figure is -3.8%; as for `CN(C)CC1CC=CCC1CN(C)C` (stereo not given), 0%; as for `O=C(CC(=O)N1N=C(N(c2ccccc2)c2ccccc2)CC1c1ccccc1)Nc1ccccc1` (stereo not given), 6.4%.
As for `CC(O)C(NC(=O)C(Cc1ccc(O)cc1)NC(=O)OCc1ccccc1)C(=O)O` (stereo not drawn) (Cbz-Tyr-Thr-OH; configuration not given here), the growth inhibition is -4.25%.
The same measure for `BrC1(Br)C2CC/C=C/CCCCC21` (stereo not given): 13.9%; for `C=C1CCC/C(=N\Nc2ccc([N+](=O)[O-])cc2[N+](=O)[O-])C12CCCC2`: 3.45%; for `CC(=O)Oc1cccc(/C=C/C(=O)O)c1`: 29.3%.
The same measure for `Cc1ccc2c(ccc3ccccc32)n1`: 16.8%; for `COc1cccc(C2c3cc4c(cc3OC(C)(OC)C2C)OCO4)c1` (stereo not given): 22.8%; for `O=C(c1nc2ccccc2[nH]1)N1CCN(c2ccccc2)CC1`: -1.55%.
The same measure for `O=C(O)c1ccc(CS(=O)c2ccccc2)c([N+](=O)[O-])c1` (stereo not given): -0.7%.
Regarding `Nc1ccc2ccccc2c1[N+](=O)[O-]`, the growth inhibition is 10.1%.
The same measure for `O/N=C1/CCCCC1NO` (stereo not given): -22.9%; for `N#CCCOC1C(OCCC#N)C(OCCC#N)C(OCCC#N)C(OCCC#N)C1OCCC#N` (stereo not given): -23.1%.
As for `COC1=C(c2c[nH]c3ccc(CC=C(C)C)cc23)C(=O)C(OC)=C(c2c[nH]c3ccc(CC=C(C)C)cc23)C1=O`, the figure is 6.5%.
The same measure for `CCCCCCC#CC(=O)OCCCC`: -14.9%; for `CCc1ccc2c(c1)C(C)(CC)CCC2C` (stereo not given): -6.5%.
For `CCCCCCCCC(C)(C)O`, the growth inhibition is -3.55%.
